Assay [1] in a line: NCI Yeast Anticancer Drug Screen. Data for the rad50 strain (AID 155).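 Also: 0% = growth of vehicle-only cultures of the same strain.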 To be noted: S. cerevisiae rad50 strain growth inhibition, stronger effect = higher value. In short, it runs like this: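 Relative growth inhibition (compound vs vehicle) was measured in yeast with a defined repair-gene alteration.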
Assay [2] can be described thus: NCI Yeast Anticancer Drug Screen. Data for the mec2-1 strain (AID 157). To be noted: S. cerevisiae mec2-1 strain, stronger effect = higher value. In short, it runs like this:
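Yeast mec2-1 mutant treated with compound. Readout: growth inhibition vs vehicle controls.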

The nature of assay [3]: NCI Yeast Anticancer Drug Screen. Data for the sgs1 mgt1 strain (AID 161).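 Also: 0% = growth of cultures given vehicle only.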 To be noted: S. cerevisiae sgs1 mgt1 strain, stronger effect = higher value. In short, it runs like this: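 Mutant yeast exposed to compound; growth scored against vehicle-only wells.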
A short description of assay [4]: NCI Yeast Anticancer Drug Screen. Data for the cln2 rad14 strain (AID 165).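 Also: 0% = growth equal to vehicle treated cultures.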 To be noted: S. cerevisiae cln2 rad14 strain, stronger effect = higher value. Put shortly:
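cln2 rad14 yeast strain; compound exposure; growth inhibition read vs vehicle controls.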

Assay [5] in a line: NCI Yeast Anticancer Drug Screen. Data for the bub3 strain (AID 167). To be noted: S. cerevisiae bub3 mutant strain, stronger effect = higher value. In short, it runs like this: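 Screening used yeast with an engineered genetic alteration affecting cell cycle control. Compound-exposed cultures were compared with vehicle cultures, and reduced growth was taken as inhibition.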
Assay [6] is described as follows: NCI Yeast Anticancer Drug Screen. Data for the mlh1 rad18 strain (AID 175). The following applies: S. cerevisiae mlh1 rad18 strain growth inhibition, stronger effect = higher value. Put shortly: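 Yeast w/ defined DNA-repair lesions; compound exposure; growth vs vehicle controls → % inhibition.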
Setting [7] is: at 5.0 µM (retest, dose inferred, filed as 0.5).
Where [8] appears, read: at 50.0 µM (retest, dose inferred, filed as 5.0).

The record followed here is PubChem BioAssay (NCI).

About 79,000 compounds went through this panel and 15% of them were active in at least one assay; those are over-represented in the sample as a whole. Values without a mark were called inactive. Activity calls are given as the source filed them. Rule as the data show it: active = growth inhibition above about 70%; inactive = the rest.

On to `CC1=CC[C@@H]2[C@@H](CC[C@@]2(C)O)C(C)(C)[C@H]1CC[C@@H]1[C@@]2(C)CC[C@@H](O)C(C)(C)O[C@@H]2CC[C@]1(C)O`, for which the growth inhibition in assay [1] (setting [7]) was 12%; in assay [1] (setting [8]), 39%; in assay [1] (at 50.0 µM), 62.9%; in assay [2] (setting [7]), -8%; in assay [2] (setting [8]), 19%; in assay [2] (at 50.0 µM), 38%. Besides, the growth inhibition is 4% in assay [3] (setting [7]); 70% (active) in assay [3] (setting [8]); 77.5% (active) in assay [3] (at 50.0 µM); 18% in assay [4] (setting [7]); 19% in assay [4] (setting [8]); 46% in assay [4] (at 50.0 µM). Besides, the growth inhibition was 17% in assay [5] (setting [7]); 33% in assay [5] (setting [8]); 45.8% in assay [5] (at 50.0 µM); -2% in assay [6] (setting [7]); 20% in assay [6] (setting [8]); 12.6% in assay [6] (at 50.0 µM).

With `COc1cc(NC(=O)C2=C(C)NC(C)=C(C(=O)Nc3cc(OC)c(Cl)cc3OC)C2c2cccc([N+](=O)[O-])c2)c(OC)cc1Cl`, the growth inhibition is -24% in assay [1] (setting [7]); 96% (active) in assay [1] (setting [8]); 96.7% (active) in assay [1] (at 50.0 µM); 5% in assay [2] (setting [7]); 97% (active) in assay [2] (setting [8]); 76.3% (active) in assay [2] (at 50.0 µM). Moreover, the growth inhibition in assay [3] (setting [7]) was 6%; in assay [3] (setting [8]) it was 95% (active); in assay [3] (at 50.0 µM) it was 96.9% (active); in assay [4] (setting [7]), -31%; in assay [4] (setting [8]), 96% (active); in assay [4] (at 50.0 µM), 95.8% (active). For the same molecule, the growth inhibition in assay [5] (setting [7]) was 27%; in assay [5] (setting [8]) it was 97% (active); in assay [5] (at 50.0 µM) it was 95.5% (active); in assay [6] (setting [7]), -14%; in assay [6] (setting [8]) it was 96% (active); in assay [6] (at 50.0 µM) it was 96.9% (active).

In the case of `CCN(CC)c1ccc(/C=C\C(=O)c2ccc(NC(C)=O)cc2)cc1`, the growth inhibition in assay [1] (setting [7]) was -22%; in assay [1] (setting [8]), -8%; in assay [1] (at 50.0 µM) it was 22.8%; in assay [2] (setting [7]) it was -14%; in assay [2] (setting [8]), -21%; in assay [2] (at 50.0 µM), 55.4%. For the same molecule, the growth inhibition was -13% in assay [3] (setting [7]); -2% in assay [3] (setting [8]); 52% in assay [3] (at 50.0 µM); -11% in assay [4] (setting [7]); -10% in assay [4] (setting [8]); 28.6% in assay [4] (at 50.0 µM). Moreover, the growth inhibition in assay [5] (setting [7]) is -12%; in assay [5] (setting [8]), -4%; in assay [5] (at 50.0 µM), 76.8% (active); in assay [6] (setting [7]) it was -21%; in assay [6] (setting [8]), -9%; in assay [6] (at 50.0 µM), 52%.

`COc1ccc(OC)c(Cc2cnc3nc(N)nc(N)c3c2C)c1`: the growth inhibition in assay [1] (setting [7]) is 21%; in assay [1] (setting [8]) it was 35%; in assay [1] (at 50.0 µM), 67.5%; in assay [2] (setting [7]) it was 18%; in assay [2] (setting [8]) it was 74% (active); in assay [2] (at 50.0 µM), 19.7%. Further, the growth inhibition in assay [3] (setting [7]) was 12%; in assay [3] (setting [8]), 36%; in assay [3] (at 50.0 µM), 41.5%; in assay [4] (setting [7]), 9%; in assay [4] (setting [8]), 19%; in assay [4] (at 50.0 µM) it was 6.45%. In addition, the growth inhibition in assay [5] (setting [7]) is 13%; in assay [5] (setting [8]) it was 19%; in assay [5] (at 50.0 µM), 29.1%; in assay [6] (setting [7]), 18%; in assay [6] (setting [8]), 23%; in assay [6] (at 50.0 µM) it was -1.5%.

`CN(C)CC(C)(CN(C)C)C(=O)/C=C/c1c(Cl)cccc1Cl`: the growth inhibition in assay [1] (setting [7]) was 5%; in assay [1] (setting [8]), 84% (active); in assay [1] (at 50.0 µM) it was 85% (active); in assay [2] (setting [7]), -2%; in assay [2] (setting [8]), 73% (active); in assay [2] (at 50.0 µM) it was 93.7% (active). Moreover, the growth inhibition in assay [3] (setting [7]) was 1%; in assay [3] (setting [8]), 93% (active); in assay [3] (at 50.0 µM), 77.4% (active); in assay [4] (setting [7]), 3%; in assay [4] (setting [8]), 56%; in assay [4] (at 50.0 µM) it was 18.9%. For the same molecule, the growth inhibition in assay [5] (setting [7]) was 4%; in assay [5] (setting [8]) it was 87% (active); in assay [5] (at 50.0 µM), 81% (active); in assay [6] (setting [7]), 7%; in assay [6] (setting [8]), 93% (active); in assay [6] (at 50.0 µM) it was 91.5% (active).

For the molecule `CC(C)(C)c1ccc(O)c(-c2ccccc2)c1`, the growth inhibition in assay [1] (setting [7]) was -3%; in assay [1] (setting [8]), 97% (active); in assay [1] (at 50.0 µM), 99.2% (active); in assay [2] (setting [7]), -6%; in assay [2] (setting [8]), 98% (active); in assay [2] (at 50.0 µM), 99.7% (active). In addition, the growth inhibition in assay [3] (setting [7]) is -2%; in assay [3] (setting [8]), 98% (active); in assay [3] (at 50.0 µM), 99.5% (active); in assay [4] (setting [7]), -8%; in assay [4] (setting [8]), 98% (active); in assay [4] (at 50.0 µM), 97.2% (active). For the same molecule, the growth inhibition in assay [5] (setting [7]) was 2%; in assay [5] (setting [8]), 97% (active); in assay [5] (at 50.0 µM), 99.2% (active); in assay [6] (setting [7]), -4%; in assay [6] (setting [8]), 98% (active); in assay [6] (at 50.0 µM), 66.5%.

Take `Nc1nc2ncc(CNc3ccc(C(=O)NC(CCC(=O)NC(CCC(=O)NC(CCC(=O)NC(CCC(=O)NC(CCC(=O)O)C(=O)O)C(=O)O)C(=O)O)C(=O)O)C(=O)O)cc3)nc2c(=O)[nH]1` (stereo not given): the growth inhibition was -19% in assay [1] (setting [7]); -9% in assay [1] (setting [8]); 25.2% in assay [1] (at 50.0 µM); 0% in assay [2] (setting [7]); -6% in assay [2] (setting [8]); 18.3% in assay [2] (at 50.0 µM). Besides, the growth inhibition in assay [3] (setting [7]) was 0%; in assay [3] (setting [8]) it was -12%; in assay [3] (at 50.0 µM) it was 24.6%; in assay [4] (setting [7]), 12%; in assay [4] (setting [8]) it was 1%; in assay [4] (at 50.0 µM) it was 47%. For the same molecule, the growth inhibition was -5% in assay [5] (setting [7]); -2% in assay [5] (setting [8]); -19.5% in assay [5] (at 50.0 µM); 10% in assay [6] (setting [7]); 20% in assay [6] (setting [8]); 8.35% in assay [6] (at 50.0 µM).

`O=C1C=CC(O)=CC1=P(c1ccccc1)(c1ccccc1)c1ccccc1`: the growth inhibition in assay [1] (setting [7]) was 2%; in assay [1] (setting [8]), 11%; in assay [1] (at 50.0 µM), 48.1%; in assay [2] (setting [7]) it was -1%; in assay [2] (setting [8]), 6%; in assay [2] (at 50.0 µM), -8.55%. In addition, the growth inhibition in assay [3] (setting [7]) is -1%; in assay [3] (setting [8]), 2%; in assay [3] (at 50.0 µM) it was 47.5%; in assay [4] (setting [7]) it was -2%; in assay [4] (setting [8]), -3%; in assay [4] (at 50.0 µM), 7.4%. Further, the growth inhibition was -4% in assay [5] (setting [7]); 2% in assay [5] (setting [8]); 25.9% in assay [5] (at 50.0 µM); 3% in assay [6] (setting [7]); 8% in assay [6] (setting [8]); 34.5% in assay [6] (at 50.0 µM).

Regarding `c1ccc(-c2cc3cc4ccccc4cn3c2)cc1`, the growth inhibition in assay [1] (setting [7]) is 58%; in assay [1] (setting [8]), 93% (active); in assay [1] (at 50.0 µM) it was 83.8% (active); in assay [2] (setting [7]), 43%; in assay [2] (setting [8]) it was 94% (active); in assay [2] (at 50.0 µM), 83.8% (active). Also, the growth inhibition in assay [3] (setting [7]) was 52%; in assay [3] (setting [8]), 97% (active); in assay [3] (at 50.0 µM), 88.8% (active); in assay [4] (setting [7]), 35%; in assay [4] (setting [8]), 84% (active); in assay [4] (at 50.0 µM), 82.8% (active). The growth inhibition was 53% in assay [5] (setting [7]); 97% (active) in assay [5] (setting [8]); 86.3% (active) in assay [5] (at 50.0 µM); 61% in assay [6] (setting [7]); 95% (active) in assay [6] (setting [8]); 86.7% (active) in assay [6] (at 50.0 µM).

`CN=C(N)N/N=C(\C)c1ccc2c(c1)Cc1ccccc1-2`: the growth inhibition in assay [1] (setting [7]) was 32%; in assay [1] (setting [8]), 98% (active); in assay [1] (at 50.0 µM), 77.5% (active); in assay [2] (setting [7]), 19%; in assay [2] (setting [8]) it was 99% (active); in assay [2] (at 50.0 µM) it was 59.9%. For the same molecule, the growth inhibition in assay [3] (setting [7]) was 51%; in assay [3] (setting [8]), 96% (active); in assay [3] (at 50.0 µM), 84.2% (active); in assay [4] (setting [7]) it was 42%; in assay [4] (setting [8]), 86% (active); in assay [4] (at 50.0 µM) it was 52.8%. Further, the growth inhibition is 48% in assay [5] (setting [7]); 95% (active) in assay [5] (setting [8]); 81.5% (active) in assay [5] (at 50.0 µM); 26% in assay [6] (setting [7]); 96% (active) in assay [6] (setting [8]); 92.7% (active) in assay [6] (at 50.0 µM).
